Results on twelve compounds are retold here after PubChem BioAssay (Tox21).

Each structure is given as a SMILES string. “And” between values parts separate entries of the source, which are not always exact repeats. Identical values can stand only once. Results filed as inconclusive are left out. More than one record can exist for a structure, and the calls need not agree. The source made the active and inactive calls. Unless noted, calls come from the whole dose curve; as a rule, active = well fitted curve in the direction sought with a large enough effect in the repeat runs; inconclusive = weak or mixed curves; inactive = no such curve, though single readings can be large; an effect the other way counts as inactive or inconclusive.

A short description of assay [1]: A CellTox Green Cytotoxicity Assay to monitor cytotoxicity in HepG2 cells - 0 hour (AID 1224882). Note: nearly all actives have a fitted effect of over 35% in size. In outline: (§1)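 Continuous culture of HepG2 cells with a membrane-impermeant DNA dye; rising fluorescence marks dead cells. Compound exposure lasted up to 40 h at 37 C, with reads every 8 h from 0 h.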
A short description of assay [2]: A CellTox Green Cytotoxicity Assay to monitor cytotoxicity in HepG2 cells - 32 hour (AID 1224883). Note: nearly all actives have a fitted effect of over 50% in size. Summed up: as §1
Assay [3] in a line: A CellTox Green Cytotoxicity Assay to monitor cytotoxicity in HEK293 cells - 8 hour (AID 1224884). Note: nearly all actives have a fitted effect of over 35% in size. Note: potency is the fitted concentration of half-maximal effect. In outline:
(§2)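 Each value comes from one timepoint of a single continuous run in which HEK293 cells with CellTox Green were exposed to compound for up to 40 h at 37 C, dye fluorescence rising with cell death.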

Assay [4] is described as follows: qHTS RealTime-Glo MT Cell Viability Assay in HepG2 cells - 16 hour (AID 1224885). Note: nearly all actives have a fitted effect of over 50% in size. Summed up:
(§3)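 Tox21 10K library screened in qHTS format on HepG2 cells carrying RealTime-Glo reagents. Compounds were added after a 5 h preincubation, and the luminescent signal from continuous culture was measured repeatedly during 40 h treatment.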
For orientation: Quantitative high-throughput screening tests each substance at several concentrations.

Assay [5] is described as follows: qHTS RealTime-Glo MT Cell Viability Assay in HEK293 cells - 24 hour (AID 1224886). Note: top concentration of the series differs between compounds; nearly all actives have a fitted effect of over 50% in size. Summed up:
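Luminescence generated by NanoLuc from substrate produced by living HEK293 cells served as the viability signal. Each value reflects the reading at its stated time point during continuous 40 h compound exposure at 37 C.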

A short description of assay [6]: qHTS RealTime-Glo MT Cell Viability Assay in HEK293 cells - 8 hour (AID 1224887). Note: top concentration of the series differs between compounds; nearly all actives have a fitted effect of over 50% in size. Summed up:
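qHTS format; HEK293 cells with NanoLuc/prosubstrate reagent, 37 C/5% CO2 for 5 h pre-dosing; compounds 23 nL in DMSO; luminescence at each time point reflects viable cells.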

The nature of assay [7]: A CellTox Green Cytotoxicity Assay to monitor cytotoxicity in HEK293 cells - 16 hour (AID 1224888). Note: nearly all actives have a fitted effect of over 35% in size. In outline: as §2
Assay [8] is described as follows: qHTS RealTime-Glo MT Cell Viability Assay in HepG2 cells - 0 hour (AID 1224889). Note: nearly all actives have a fitted effect of over 50% in size. Summed up:
as §3

Assay [9] can be described thus: A CellTox Green Cytotoxicity Assay to monitor cytotoxicity in HepG2 cells - 8 hour (AID 1224890). Note: nearly all actives have a fitted effect of over 45% in size. In outline:
as §1

Assay [10] is described as follows: qHTS assay to identify small molecule antagonists of the estrogen receptor alpha (ER-alpha) signaling pathway using the BG1 cell line in the presence of 0.1 nM 17-beta-estradiol - cell viability counter screen (AID 1259241). Note: nearly all actives have a fitted effect of over 40% in size. Summed up: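 Cells were plated and left 24 hr, compounds in DMSO were pinned in, 17beta-estradiol was added to 0.1 nM final, and after 22 hr CellTiter-Fluor reagent was added for 30 min before fluorescence was read.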

Assay [11] in a line: qHTS assay to identify small molecule antagonists of the androgen receptor (AR) signaling pathway using the MDA cell line in the presence of 0.5 nM R1881 - cell viability counter screen (AID 1259242). Note: nearly all actives have a fitted effect of over 45% in size. In outline: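 Fluorescence from CellTiter-Fluor, which reports protease activity of live cells, was read 30 min after reagent addition to MDA-kb2 cells that had been incubated 16 hr with compound and 0.5 nM R1881.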

Assay [12] deals with Estrogen receptor (Homo sapiens) (UniProt P03372). The assay can be described thus: qHTS assay to identify small molecule antagonists of the estrogen receptor alpha (ER-alpha) signaling pathway using the BG1 cell line in the presence of 0.1 nM 17-beta-estradiol (AID 1259244). Note: nearly all actives have a fitted effect of over 50% in size. Summed up: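 Quantitative high-throughput screen in VM7Luc4E2 cells: compound plus 0.1 nM E2 (final), 22 h, 37C, 5% CO2; ONE-Glo added, 30 min room temperature, luminescence measured.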
Sequence of Estrogen receptor (Homo sapiens) (P03372 whole entry, looked up): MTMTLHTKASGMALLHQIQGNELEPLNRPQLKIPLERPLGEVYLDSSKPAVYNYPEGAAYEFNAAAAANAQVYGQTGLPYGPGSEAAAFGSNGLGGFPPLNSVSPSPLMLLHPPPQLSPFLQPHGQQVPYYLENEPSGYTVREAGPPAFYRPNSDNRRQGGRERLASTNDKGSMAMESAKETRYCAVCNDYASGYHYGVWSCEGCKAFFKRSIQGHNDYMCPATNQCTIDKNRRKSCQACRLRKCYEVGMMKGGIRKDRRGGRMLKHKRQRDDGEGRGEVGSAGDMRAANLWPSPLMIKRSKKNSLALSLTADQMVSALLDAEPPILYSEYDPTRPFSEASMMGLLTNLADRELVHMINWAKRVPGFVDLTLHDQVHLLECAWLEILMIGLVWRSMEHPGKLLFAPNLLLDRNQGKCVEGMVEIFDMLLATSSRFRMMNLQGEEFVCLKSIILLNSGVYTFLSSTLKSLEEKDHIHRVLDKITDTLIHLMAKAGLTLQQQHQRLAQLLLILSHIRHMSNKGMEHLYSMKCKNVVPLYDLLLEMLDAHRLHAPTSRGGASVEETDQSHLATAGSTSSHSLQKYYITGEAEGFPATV

Assay [13] is described as follows: qHTS assay to identify small molecule HDAC inhibitors (AID 1259364). Note: top concentration of the series differs between compounds; nearly all actives have a fitted effect of over 45% in size. Summed up: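 Endogenous HDAC class I/II activity was measured in wild-type HCT-116 cells by HDAC-Glo luminescence after 2 h compound treatment.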
A short description of assay [14]: qHTS assay to identify small molecule agonists of the sonic hedgehog signaling (Shh) pathway - cell viability counter screen (AID 1259366). Note: nearly all actives have a fitted effect of over 50% in size. Note: potency is the fitted concentration of half-maximal effect. Summed up:
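Cells are plated at 2,000 per well and left 4hr at 37C, 5% CO2 before compound addition. After 23hr of treatment, CellTiter-Fluor reagent is added for 1hr at 37C and fluorescence is measured.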

The nature of assay [15]: qHTS assay to identify small molecule antagonists of the sonic hedgehog signaling (Shh) pathway - cell viability counter screen (AID 1259367). Note: nearly all actives have a fitted effect of over 55% in size. Note: potency is the fitted concentration of half-maximal effect. Summed up: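 Using CellTiter-Fluor, viability of Gli1-Luc reporter 3T3 cells is read by fluorescence in the wells used for the Shh luciferase assay. Treatment lasts 23 hr with conditioned medium, then reagent 1 hr at 37C.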
Assay [16] can be described thus: qHTS assay to identify small molecule agonists of the sonic hedgehog signaling (Shh) pathway (AID 1259368; calls by dose curve;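 note: NIH/3T3-derived 3T3Gli1-Luc cells carrying a stable Gli1-driven firefly luciferase reporter; series mostly up to about 92 µM; nearly all actives have a fitted effect of over 15% in size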). In outline: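 Luminescent signal was taken as a measure of Gli1-controlled luciferase expression in stably transfected NIH/3T3-derived cells that had been treated for 24 hr with compounds delivered in DMSO.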
The nature of assay [17]: qHTS assay to identify small molecule antagonists of the sonic hedgehog signaling (Shh) pathway (AID 1259369; calls by dose curve; note: nearly all actives have a fitted effect of over 45% in size; note: potency is the fitted concentration of half-maximal effect). In outline: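 Screening used 3T3Gli1-Luc cells at 2,000 per well, compounds delivered in DMSO, and conditioned medium as agonist stimulus; plates incubated 24hr at 37 C and 5% CO2 before a 30min luciferase step.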
Assay [18] deals with Androgen receptor (Homo sapiens) (UniProt P10275). As to the kind of experiment: qHTS assay to identify small molecule antagonists of the androgen receptor (AR) signaling pathway using the MDA cell line in the presence of 0.5 nM R1881 (AID 1259243). Note: nearly all actives have a fitted effect of over 50% in size. Summed up: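 Inhibition of R1881 (0.5 nM final) induced reporter signal was measured in human MDA-kb2 cells; note the MMTV promoter also responds to GR. Exposure lasted 16 hr at 37C.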
Sequence of Androgen receptor (Homo sapiens) (P10275 whole entry, looked up): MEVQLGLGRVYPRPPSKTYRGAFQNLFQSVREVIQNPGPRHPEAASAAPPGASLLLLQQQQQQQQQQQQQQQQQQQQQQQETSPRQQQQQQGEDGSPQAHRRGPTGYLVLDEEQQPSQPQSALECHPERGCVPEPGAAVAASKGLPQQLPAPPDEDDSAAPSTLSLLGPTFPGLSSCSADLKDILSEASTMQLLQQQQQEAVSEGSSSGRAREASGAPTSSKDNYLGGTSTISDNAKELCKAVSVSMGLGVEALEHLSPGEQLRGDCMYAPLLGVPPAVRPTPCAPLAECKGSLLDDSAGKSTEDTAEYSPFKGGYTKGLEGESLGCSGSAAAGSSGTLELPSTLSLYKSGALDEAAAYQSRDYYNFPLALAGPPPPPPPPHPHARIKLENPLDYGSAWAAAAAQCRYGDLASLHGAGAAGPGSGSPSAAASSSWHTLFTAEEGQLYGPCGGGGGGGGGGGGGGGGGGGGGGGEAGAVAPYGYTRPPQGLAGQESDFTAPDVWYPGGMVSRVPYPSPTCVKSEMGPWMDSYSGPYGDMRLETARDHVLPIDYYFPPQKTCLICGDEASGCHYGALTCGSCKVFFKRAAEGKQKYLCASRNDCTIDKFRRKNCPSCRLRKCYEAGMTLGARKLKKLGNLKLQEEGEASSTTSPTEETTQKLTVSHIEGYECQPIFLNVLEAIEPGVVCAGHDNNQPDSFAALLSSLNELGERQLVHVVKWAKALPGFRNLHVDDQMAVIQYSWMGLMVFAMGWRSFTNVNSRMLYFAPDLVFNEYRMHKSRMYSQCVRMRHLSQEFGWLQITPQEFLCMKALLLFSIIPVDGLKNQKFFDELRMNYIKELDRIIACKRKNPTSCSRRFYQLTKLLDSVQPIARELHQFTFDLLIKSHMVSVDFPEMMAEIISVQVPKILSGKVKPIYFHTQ

Assay [19] can be described thus: qHTS assay to identify small molecule phospholipidosis (PLD) inducers (AID 1259344; active = well fitted curve in the direction sought with a large enough effect; an effect the other way counts as inactive or inconclusive). In outline: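 Fluorescent phospholipid staining (LipidTOX Red) measured by automated microscopy in fixed HepG2 cells after 24 h treatment; nuclei counterstained with Hoechst 33342; amiodarone as reference inducer.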
The nature of assay [20]: qHTS assay to identify small molecule HDAC inhibitors - cell viability counter screen (AID 1259365). Summed up:
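Counter screen in wild-type HCT-116 cells: compounds dissolved in DMSO are pin-transferred onto overnight-plated cells and left 2hr at 37C. ATP-based CellTiter-Glo luminescence then measures viable cells.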

For `Cc1cccc(O)c1C`, the Potency result in [1], in assay [2], in assay [4], in assay [5], in [6] and in assay [7] was “inactive” throughout. Besides, the Potency result in assay [8], in assay [9], in assay [10], in assay [11], in assay [12] and in assay [13] was “inactive” each time. Also, the Potency result in [14], in assay [15], in assay [16] and in [17] was “inactive” each time. Further, the Potency entry in assay [3] is “inactive and 22.5 µM (active)”.

Consider `COc1ccc(Cc2cnc(N)nc2N)cc1OC`, for which the Potency entry in assay [1], in [2], in assay [3], in assay [4], in assay [5] and in assay [6] was “inactive” in each case. Besides, the Potency result in assay [7], in [8], in [9], in [10], in assay [11] and in assay [18] was “inactive” throughout. For the same compound, the Potency entry in assay [12], in assay [19], in assay [20], in [14], in assay [15] and in assay [16] was “inactive” in each case. The Potency entry in assay [17] is “inactive”.

`CCCNC(C)C(=O)Nc1ccccc1C` (stereo unspecified): the Potency result in assay [1], in assay [2], in assay [3], in assay [4], in assay [5] and in assay [6] was “inactive” each time. Moreover, the Potency result in assay [7], in assay [8], in assay [9], in [10], in [11] and in [12] was “inactive” throughout. Moreover, the Potency result in assay [19], in assay [20], in [14], in [15], in assay [16] and in assay [17] was “inactive” each time.

Take `CC(=O)CC(=O)Nc1ccc2[nH]c(=O)[nH]c2c1`: the Potency result in [1], in assay [2], in assay [3], in assay [4], in [5] and in [6] was “inactive” each time. Also, the Potency entry in [7], in assay [8], in assay [9], in assay [10], in assay [11] and in assay [12] was “inactive” each time. In addition, the Potency result in assay [13], in assay [20], in assay [14], in [15] and in [17] was “inactive” each time.

In the case of `COc1cc(C(=S)N2CCOCC2)ccc1O`, the Potency result in assay [1], in [2], in assay [3], in [4], in [5] and in [6] was “inactive” in each case. Further, the Potency result in assay [7], in assay [8], in assay [9], in assay [10], in assay [11] and in [18] was “inactive” in each case. Also, the Potency entry in assay [12], in assay [19], in assay [13], in [20], in assay [14] and in assay [15] was “inactive” each time. Also, the Potency entry in assay [17] was “inactive”.

With `NC(N)=Nc1nc(CSCC/C(N)=N/S(N)(=O)=O)cs1`, the Potency result in assay [1], in assay [2], in assay [3], in assay [4], in assay [5] and in assay [6] was “inactive” in each case. Moreover, the Potency entry in assay [7], in assay [8], in assay [9], in [10], in assay [11] and in [12] was “inactive” each time. Moreover, the Potency entry in [19], in assay [20], in assay [14], in assay [15], in [16] and in assay [17] was “inactive” in each case.

With `CCN(CC)C(=O)Nc1ccc(OCC(O)CNC(C)(C)C)c(C(C)=O)c1` (stereo unspecified), the Potency result in assay [1], in assay [2], in assay [3], in assay [4], in [5] and in assay [6] was “inactive” in each case. Besides, the Potency result in assay [7], in assay [8], in assay [9], in [10], in assay [11] and in assay [18] was “inactive” each time. In addition, the Potency result in assay [12], in assay [19], in assay [13], in assay [20], in [14] and in [15] was “inactive” each time. The Potency result in assay [16] and in assay [17] was “inactive” in each case.

As to `O=C(O)c1cc(Cl)cc(Cl)c1`, the Potency entry in assay [1], in assay [2], in assay [3], in assay [4], in assay [5] and in [6] was “inactive” each time. Besides, the Potency entry in [7], in assay [8], in assay [9], in assay [10], in assay [11] and in [12] was “inactive” in each case. For the same compound, the Potency result in assay [13], in assay [20], in assay [14], in assay [15], in assay [16] and in [17] was “inactive” each time.

Consider `CC(C(O)c1ccc(O)cc1)N1CCC(Cc2ccccc2)CC1` (stereo unspecified), for which the Potency result in [1], in assay [2], in [3], in [4], in assay [5] and in assay [6] was “inactive” in each case. In addition, the Potency result in assay [7], in [8], in assay [9], in [10], in [11] and in assay [12] was “inactive” in each case. In addition, the Potency entry in assay [13], in assay [20], in [14], in assay [15], in [16] and in assay [17] was “inactive” throughout.

For `c1cc(C(c2ccc(OCC3CO3)cc2)C(c2ccc(OCC3CO3)cc2)c2ccc(OCC3CO3)cc2)ccc1OCC1CO1` (stereo unspecified), the Potency entry in assay [1], in assay [2], in assay [3], in assay [4], in assay [5] and in assay [6] was “inactive” throughout. The Potency result in assay [7], in assay [8], in assay [9], in assay [10], in assay [11] and in assay [12] was “inactive” each time. Besides, the Potency result in assay [20], in assay [14], in assay [15], in [16] and in [17] was “inactive” each time.

`O=c1n(CC2CO2)c(=O)n(CC2CO2)c(=O)n1CC1CO1` (stereo unspecified): the Potency entry in assay [1], in [2], in [3], in assay [4], in assay [5] and in assay [6] was “inactive” throughout. The Potency result in [7], in [8], in assay [9], in assay [10], in assay [11] and in assay [12] was “inactive” in each case. For the same compound, the Potency result in assay [19], in assay [20] and in [16] was “inactive” each time. Moreover, the Potency in assay [14] was 61.1 µM (active); in assay [15] it was 30.5 µM (active) and 48.6 µM (active); in assay [17], 963 nM (active) and 3.06 µM (active).

With `C#CC(C)(CC)OC(=O)c1ccccc1C(=O)O` (stereo unspecified), the Potency entry in assay [1], in assay [2], in [3], in assay [4], in assay [5] and in [6] was “inactive” each time. The Potency result in [7], in assay [8], in assay [9], in assay [10], in assay [11] and in assay [18] was “inactive” in each case. The Potency entry in [12], in [13], in assay [20], in assay [14] and in [15] was “inactive” in each case.
